Inconclusive results are not listed. For part of these data: Measured potencies and affinities stand elsewhere. Active and inactive are the calls of the source.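 The calls were made as follows, unless noted: active = luciferase signal above three times the same-plate solvent-only control wells; inactive = the rest.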
What was measured:
[1] = blockers of polyQ-driven CASP3 activation – cell-based (AID 1583); conditions: polyglutamine-induced caspase-3 activation, cell assay; stronger effect = higher value;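 tested at 10 µM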
[2] = yeast 75Q aggregation reduction – 75Q-TubU reporter (AID 1593); conditions: Yeast 75Q polyglutamine aggregation reporter
[3] = restoration of touch response, mutant HTT neurons – whole organism, C. elegans mechanosensory neurons, N-terminal huntingtin (AID 1599); conditions: C. elegans polyQ-huntingtin mechanosensory neurons, stronger effect = higher value
[4] = blockers of cytochrome c efflux from mitochondria – biochemical, purified mitochondria (AID 1603); conditions: stronger effect = lower value;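 also: mouse liver mitochondria challenged with calcium chloride; signal normalized to the plate average as 100%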
[5] = polyglutamine aggregate formation blockers (AID 1604); conditions: polyglutamine-induced protein aggregation inhibition assay; stronger effect = higher value; tested at 2.5 µM
[6] = glutamate transport activators, MN-1 cells, MN-1 cell line (AID 1612); conditions: MN-1 motor neuron cells, stronger effect = higher value;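 also: tested at 1 µM final; 0% = mean of DMSO vehicle wells on each plate; positive means more glutamate uptake than control and negative means less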
[7] = GFP-Q80 aggregate reduction, neuronal-like cells, cell-based, NGF-treated PC12, GFPQ80 (AID 1614); conditions: PC12 NGF-treated GFP-polyQ80 inclusion reduction;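 also: lower means fewer inclusions and 0 means no inclusions at all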
[8] = 75Q-TubH aggregate inhibition, S. cerevisiae, yeast (AID 1616); conditions: S. cerevisiae 75Q-TubH polyglutamine aggregation suppression; stronger effect = higher value
[9] = blockers of biotin-polyQ monomer incorporation into aggregates – biochemical, solid-phase synthetic aggregates, QA3 (AID 1585; call rule not given here); conditions: polyQ aggregate elongation; EC50: measured here: elongation inhibition potency; inhibition: at 100 µM, stronger effect = higher value
[10] = rescue of PC12 cells from polyQ htt toxicity – LDH release (AID 1610); conditions: PC12 mutant huntingtin toxicity, final LDH at 4 uM, stronger effect = lower value
[11] = target: Mitogen-activated protein kinase 7 (Homo sapiens) (UniProt Q13164); test: Gal4-ERK5 driven luciferase induction – cell-based, HTS, primary screen (AID 1508626); conditions: HeLa Gal4-ERK5 transactivation, 18 h, at 5 µM, stronger effect = higher value;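 also: luciferase driven by Gal4-ERK5 fusion binding five Gal4 sites before minimal TATA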
[12] = selective SMN2 exon splicing luciferase activators – cell-based, SMN2/SMN1 luciferase reporters (AID 1598; call rule not given here); conditions: SMN2 vs SMN1 luciferase splicing reporter cells, at 10 µM; SMN1 luciferase ratio: measured here: SMN1 luciferase reporter average; SMN2 luciferase ratio: measured here: SMN2 luciferase reporter average, stronger effect = higher value; SMN2/SMN1 luciferase ratio: stronger effect = higher value
[13] = P. berghei load reduction in hepatocytes – cell-based, HepG2, luciferase luminescence, HepG2 viability, primary screen (AID 624349; in the data active = parasite load remaining mostly below about 12%, no sharp cut-off; inactive = mostly above about 10%;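 also: 100% = mean of DMSO negative control wells on the same plate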); conditions: P. berghei liver stage in HepG2, luciferase luminescence, concentration not given here; parasite load remaining: stronger effect = lower value; viability: measured here: HepG2 viability without parasites

Mitogen-activated protein kinase 7 (Homo sapiens), sequence (Q13164 whole entry, looked up, the tested form may be a part): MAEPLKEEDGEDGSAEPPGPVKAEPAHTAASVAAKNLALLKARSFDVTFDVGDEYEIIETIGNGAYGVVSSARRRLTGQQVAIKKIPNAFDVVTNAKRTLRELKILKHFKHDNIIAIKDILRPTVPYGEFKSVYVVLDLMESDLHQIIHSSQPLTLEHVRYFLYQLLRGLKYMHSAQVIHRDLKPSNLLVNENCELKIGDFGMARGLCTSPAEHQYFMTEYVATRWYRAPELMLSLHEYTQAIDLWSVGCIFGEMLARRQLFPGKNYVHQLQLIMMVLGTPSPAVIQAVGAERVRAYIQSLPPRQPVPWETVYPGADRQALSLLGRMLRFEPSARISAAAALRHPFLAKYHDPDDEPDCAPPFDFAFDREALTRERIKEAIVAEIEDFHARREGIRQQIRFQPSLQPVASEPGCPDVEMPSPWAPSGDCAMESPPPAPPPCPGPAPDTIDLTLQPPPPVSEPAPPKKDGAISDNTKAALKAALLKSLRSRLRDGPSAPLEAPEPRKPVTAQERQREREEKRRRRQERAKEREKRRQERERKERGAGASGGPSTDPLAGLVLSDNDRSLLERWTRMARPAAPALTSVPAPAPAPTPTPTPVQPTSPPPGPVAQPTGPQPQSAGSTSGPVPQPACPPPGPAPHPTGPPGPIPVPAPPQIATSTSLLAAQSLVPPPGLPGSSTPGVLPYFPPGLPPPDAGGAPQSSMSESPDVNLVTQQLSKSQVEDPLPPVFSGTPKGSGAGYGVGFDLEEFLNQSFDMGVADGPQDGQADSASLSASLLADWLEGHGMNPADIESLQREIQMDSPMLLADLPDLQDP

CC(CNC(=O)c1ccccc1)C(=O)OCC(=O)[C@@]12OC(C)(C)O[C@@H]1CC1C3CCC4=CC(=O)C=C[C@]4(C)[C@@]3(F)[C@@H](O)C[C@@]12C (stereo partly drawn)
inhibition [1]: -1.62%
score [2]: 1.01
rescue above control [3]: 13.9
cytochrome c release ratio [4]: 0.92
inhibition of aggregation [5]: 100%
glutamate uptake change [6]: 4.01%
inclusion score [7]: 2.5
aggregation suppression score [8]: 1.21

O=c1c(O)cc2c(O)oc3c(=O)c(O)cc4c3c2c1CC=4O
inhibition [1]: -1.16%
EC50 [9]: 44 µM
inhibition [9]: 82% (active)
score [2]: -1.91
rescue above control [3]: -6.17
cytochrome c release ratio [4]: 1.61
inhibition of aggregation [5]: 25.2%
glutamate uptake change [6]: -0.57%
inclusion score [7]: 2
aggregation suppression score [8]: 0.786

C=C1C(=O)OC2C1CCC1(C)CCC=C(C)C21 (stereo not drawn)
inhibition [1]: 56%
score [2]: 0.7
rescue above control [3]: 5.32
cytochrome c release ratio [4]: 0.81
inhibition of aggregation [5]: -33.3%
normalised LDH release [10]: 0.89
glutamate uptake change [6]: 0.76%
aggregation suppression score [8]: 0.322

CO/N=C1\C[C@]2(C[C@@H]3C[C@@H](C/C=C(\C)C[C@@H](C)/C=C/C=C4\CO[C@@H]5[C@H](O)C(C)=C[C@@H](C(=O)O3)[C@]45O)O2)O[C@H](/C(C)=C/C(C)C)[C@H]1C
luciferase signal [11]: 40 AU (inactive)

C=CCSC[C@H](N)C(=O)O
luciferase signal [11]: 44 AU (inactive)

OC[C@@H](O)C(O)[C@@H](O)CO (stereo partly drawn)
luciferase signal [11]: 88 AU (inactive)

CC(C)(O)[C@@H]1CC[C@](C)([C@H]2[C@@H](O)C[C@@]3(C)[C@@H]4C[C@H](O[C@@H]5O[C@H](CO)[C@@H](O)[C@H](O)[C@H]5O)[C@H]5C(C)(C)[C@@H](O[C@@H]6OC[C@@H](O)[C@H](O)[C@H]6O)CC[C@@]56C[C@@]46CC[C@]23C)O1
luciferase signal [11]: 52 AU (inactive)

OC[C@H]1O[C@H]([S-])[C@H](O)[C@@H](O)[C@@H]1O.[Au+]
luciferase signal [11]: 68 AU (inactive)

NCCC(=O)c1ccccc1N
luciferase signal [11]: 88 AU (inactive)

CC(=O)OCC(=O)[C@@]12OC(C)(C)O[C@@H]1C[C@H]1C3C[C@H](F)C4=CC(=O)C=CC4(C)[C@@]3(F)[C@@H](O)C[C@@]12C (stereo partly drawn)
inhibition [1]: -2.33%
score [2]: 1.28
rescue above control [3]: 14.3
cytochrome c release ratio [4]: 0.88
inhibition of aggregation [5]: 85.9%
glutamate uptake change [6]: 13.8%
inclusion score [7]: 2
aggregation suppression score [8]: 0.953

C[C@@]12CCc3occc3[C@H]1CC[C@@]13C[C@@H](CC[C@H]12)[C@@](O)(CO)C3
luciferase signal [11]: 40 AU (inactive)

CC1(C)CCCC2(C)C3C(O)CC2(C)C(O)C31 (stereo not drawn)
luciferase signal [11]: 64 AU (inactive)

CC(C)CCC[C@@H](C)C1CC[C@H]2[C@@H]3CCC4CC(=O)CC[C@]4(C)[C@H]3CC[C@]12C (stereo partly drawn)
luciferase signal [11]: 52 AU (inactive)

CC[C@@]1(O)C[C@H](OC2CC(N(C)C)C(OC3CC(O)C(OC4CCC(=O)C(C)O4)C(C)O3)C(C)O2)c2c(cc3c(c2O)C(=O)c2c(O)cccc2C3=O)[C@H]1C(=O)OC (stereo partly drawn)
inhibition [1]: -23.8%
score [2]: 0.51
SMN1 luciferase ratio [12]: 1.26
SMN2/SMN1 luciferase ratio [12]: 1.34 (active)
SMN2 luciferase ratio [12]: 1.64
rescue above control [3]: 0
cytochrome c release ratio [4]: 4.02
inhibition of aggregation [5]: 1.96%
normalised LDH release [10]: 0.363
glutamate uptake change [6]: 47.8%
aggregation suppression score [8]: 0.557

COC(=O)/C=C/C(C)=C\C=C\C(C)=C\C=C\C=C(C)\C=C\C=C(C)\C=C\C(=O)O
luciferase signal [11]: 64 AU (inactive)

O=C(O)C(O)C(O)(Cc1ccc(O)cc1)C(=O)O (stereo not drawn)
luciferase signal [11]: 16 AU (inactive)

C/C=C(/C)C(=O)O[C@H]1[C@H](OC(C)=O)[C@]2(CO)[C@H](O)C[C@]3(C)C(=CC[C@@H]4[C@@]5(C)CC[C@H](O[C@@H]6O[C@H](C(=O)O)[C@@H](O[C@@H]7O[C@H](CO)[C@@H](O)[C@H](O)[C@H]7O)[C@H](O)[C@H]6O[C@@H]6O[C@H](CO)[C@@H](O)[C@H](O)[C@H]6O)[C@](C)(CO)[C@@H]5CC[C@]43C)[C@@H]2CC1(C)C
luciferase signal [11]: 276 AU (inactive)

O[C@H]1[C@H](O)[C@@H](O)C2OC[C@H]1O2
luciferase signal [11]: 60 AU (inactive)

CC(=O)Oc1ccc2c(c1)CCC1C2CCC2(C)C(=O)CCC12 (stereo not drawn)
inhibition [1]: 10.5%
score [2]: -0.03
rescue above control [3]: -10.4
cytochrome c release ratio [4]: 0.81
inhibition of aggregation [5]: 85.9%
glutamate uptake change [6]: -16%
inclusion score [7]: 2
aggregation suppression score [8]: 0.169

OCc1cc2c(cn1)[nH]c1ccccc12
inhibition [1]: 15.8%
score [2]: 0.82
rescue above control [3]: 10.8
cytochrome c release ratio [4]: 0.58
inhibition of aggregation [5]: -1.27%
glutamate uptake change [6]: 17.8%
inclusion score [7]: 2
aggregation suppression score [8]: 1.28

OCCS
inhibition [1]: 26.7%
score [2]: 1.26
rescue above control [3]: -1.67
cytochrome c release ratio [4]: 1.18
inhibition of aggregation [5]: 29.4%
glutamate uptake change [6]: 5.07%
inclusion score [7]: 2
aggregation suppression score [8]: 1.5

COc1ccc(CCC(=O)c2c(O)cc(O[C@@H]3O[C@H](CO)C(O)[C@H](O)C3O[C@@H]3O[C@@H](C)[C@H](O)[C@@H](O)[C@H]3O)cc2O)cc1O (stereo partly drawn)
inhibition [1]: 18.6%
score [2]: 1.15
rescue above control [3]: -2.46
cytochrome c release ratio [4]: 1.1
inhibition of aggregation [5]: 77.8%
glutamate uptake change [6]: -15.4%
inclusion score [7]: 2
aggregation suppression score [8]: 1.25
parasite load remaining [13]: 146% (inactive)
viability [13]: 70.8%

CO/N=C(\C(=O)NC1C(=O)N2C(C(=O)O)=C(CSc3nc(=O)c(O)nn3C)CS[C@H]12)c1csc(N)n1 (stereo partly drawn)
inhibition [1]: 3.84%
score [2]: 1.38
rescue above control [3]: -0.56
cytochrome c release ratio [4]: 1.14
inhibition of aggregation [5]: 62.1%
glutamate uptake change [6]: 15.4%
inclusion score [7]: 2
aggregation suppression score [8]: 1.05

C1CCN2C[C@@H]3CC(CN4CCCC[C@@H]34)[C@H]2C1
inhibition [1]: 16.2%
score [2]: 1.32
rescue above control [3]: -2.17
cytochrome c release ratio [4]: 1.45
inhibition of aggregation [5]: 72.7%
glutamate uptake change [6]: -9.72%
inclusion score [7]: 2
aggregation suppression score [8]: 1.48
